The record followed here is article PMC5700166.

Holding throughout (assay): protein-binding microarray (PBM); PBM: ~300 nM protein, 6 mM HEPES pH 7.8, 80 mM KCl, 0.5 mM EDTA, 0.5 mM EGTA, 6% glycerol, 35 ng/ul poly-dIdC, 1% milk, 1 h, room temperature; Ap Aiptasia and Nv Nematostella (sea anemones) / Co Capsaspora / Aq Amphimedon (sponge) / Dm Drosophila / Hu human; RHD is the Rel homology domain; high values mean tight binding
Holding throughout (settings): dsDNA, one strand shown

In test [1] the target is T1, GST-Ap-NF-kB RHD (Exaiptasia pallida (Aiptasia), UniProt A0A913YAJ5 2-422).
T1 sequence: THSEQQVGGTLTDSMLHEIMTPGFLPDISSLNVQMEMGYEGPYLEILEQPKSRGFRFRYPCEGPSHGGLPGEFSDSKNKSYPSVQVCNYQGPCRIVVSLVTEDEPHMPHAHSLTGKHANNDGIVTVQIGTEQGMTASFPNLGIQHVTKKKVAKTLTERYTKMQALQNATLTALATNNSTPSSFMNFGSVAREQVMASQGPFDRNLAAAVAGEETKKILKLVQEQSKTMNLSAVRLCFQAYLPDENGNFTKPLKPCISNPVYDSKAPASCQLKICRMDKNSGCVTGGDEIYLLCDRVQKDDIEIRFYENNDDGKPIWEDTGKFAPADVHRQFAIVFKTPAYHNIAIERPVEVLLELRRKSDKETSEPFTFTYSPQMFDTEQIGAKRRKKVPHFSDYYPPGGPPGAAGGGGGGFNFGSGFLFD

The target in test [2] is T2, GST-Nv-NF-kB (Cys allele) (Nematostella vectensis, UniProt E5G601 2-411).
T2 sequence: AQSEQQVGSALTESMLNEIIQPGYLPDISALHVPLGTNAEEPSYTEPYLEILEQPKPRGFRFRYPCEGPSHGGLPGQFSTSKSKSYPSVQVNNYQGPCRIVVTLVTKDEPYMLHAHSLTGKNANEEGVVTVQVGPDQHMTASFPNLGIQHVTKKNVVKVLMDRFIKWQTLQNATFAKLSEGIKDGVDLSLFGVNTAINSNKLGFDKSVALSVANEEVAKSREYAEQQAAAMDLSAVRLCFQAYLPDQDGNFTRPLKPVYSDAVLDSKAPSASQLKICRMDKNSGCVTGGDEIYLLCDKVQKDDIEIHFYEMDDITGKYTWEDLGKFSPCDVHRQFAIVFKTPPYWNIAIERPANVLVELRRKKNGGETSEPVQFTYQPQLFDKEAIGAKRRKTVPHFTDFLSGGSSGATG

The target of test [3] is T3, GST-Nv-NF-kB (Ser allele) (Nematostella vectensis, UniProt A7UNT2 2-411).
T3 sequence: T2 sequence with Q21R, C66S, S207N, E215Q, V217A, E225K, A268E, D399E

Test [4] addresses T4, GST-Co-NF-kB (Capsaspora owczarzaki, UniProt F1ARL5 200-546).
T4 sequence: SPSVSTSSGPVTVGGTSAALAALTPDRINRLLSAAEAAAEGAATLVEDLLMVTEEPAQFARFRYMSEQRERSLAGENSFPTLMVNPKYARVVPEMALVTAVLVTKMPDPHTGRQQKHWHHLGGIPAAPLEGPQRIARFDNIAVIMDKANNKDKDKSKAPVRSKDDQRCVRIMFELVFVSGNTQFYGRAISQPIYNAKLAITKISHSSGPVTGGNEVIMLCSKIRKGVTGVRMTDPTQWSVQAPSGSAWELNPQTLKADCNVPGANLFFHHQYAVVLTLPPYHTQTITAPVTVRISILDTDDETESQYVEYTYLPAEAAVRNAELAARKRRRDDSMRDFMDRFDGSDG

The target of test [5] is T5, GST-Dm-Relish (Drosophila melanogaster, UniProt Q94527 99-473).
T5 sequence: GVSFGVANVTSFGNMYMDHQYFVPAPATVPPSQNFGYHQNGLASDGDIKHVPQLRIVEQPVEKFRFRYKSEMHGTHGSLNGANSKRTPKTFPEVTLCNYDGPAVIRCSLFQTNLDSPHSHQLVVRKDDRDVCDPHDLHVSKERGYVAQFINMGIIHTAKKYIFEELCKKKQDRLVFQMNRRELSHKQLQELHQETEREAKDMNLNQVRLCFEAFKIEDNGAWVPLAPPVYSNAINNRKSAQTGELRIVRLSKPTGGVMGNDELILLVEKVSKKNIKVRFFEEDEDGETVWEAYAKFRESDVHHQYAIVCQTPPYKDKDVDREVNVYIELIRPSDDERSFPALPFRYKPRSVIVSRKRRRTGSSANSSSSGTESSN

Test [6] concerns the target T6, GST-Aq-NF-kB (Amphimedon queenslandica, UniProt A9Y5G7 2-389).
T6 sequence: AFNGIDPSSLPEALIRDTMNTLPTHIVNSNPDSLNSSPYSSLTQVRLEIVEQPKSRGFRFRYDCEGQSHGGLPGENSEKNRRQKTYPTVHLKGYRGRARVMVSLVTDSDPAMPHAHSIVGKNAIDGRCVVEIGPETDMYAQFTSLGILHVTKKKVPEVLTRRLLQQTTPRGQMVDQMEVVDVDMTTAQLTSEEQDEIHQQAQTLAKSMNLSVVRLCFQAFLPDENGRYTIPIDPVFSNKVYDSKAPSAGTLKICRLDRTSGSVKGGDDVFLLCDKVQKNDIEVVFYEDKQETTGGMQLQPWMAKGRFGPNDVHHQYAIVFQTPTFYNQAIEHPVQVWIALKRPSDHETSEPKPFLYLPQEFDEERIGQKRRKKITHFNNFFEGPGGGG

Test [7] deals with GST-Hu-p50 (Homo sapiens, UniProt P19838 7-356).

Numbering of substitutions follows the chain as printed.

Chain of GST-Hu-p50 (P19838 7-356): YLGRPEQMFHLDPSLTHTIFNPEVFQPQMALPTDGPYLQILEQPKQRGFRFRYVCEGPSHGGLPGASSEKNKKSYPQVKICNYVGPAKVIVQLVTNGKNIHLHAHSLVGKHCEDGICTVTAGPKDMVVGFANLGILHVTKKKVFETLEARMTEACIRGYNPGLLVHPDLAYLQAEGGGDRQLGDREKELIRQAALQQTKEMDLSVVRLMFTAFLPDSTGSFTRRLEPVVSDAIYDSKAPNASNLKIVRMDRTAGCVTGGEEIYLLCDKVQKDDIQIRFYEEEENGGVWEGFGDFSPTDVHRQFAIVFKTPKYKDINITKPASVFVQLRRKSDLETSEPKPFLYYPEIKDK

As for “CCGATTAACATCAGGATTGTCCCTGATGTTAATCGGGTCTTGATTCGCTTGACGCTGCTG”, the binding signal in test [1] is 2.96 z-score; in test [2] it was 3.96 z-score; in test [3], 2.92 z-score; in test [4], 1.06 z-score; in test [5] it was 1.57 z-score; in test [6], 5.51 z-score. In addition, the binding signal in test [7] is 2.84 z-score.

Turning to “CCGATTAACATCAAACAATCCCCTGATGTTAATCGGGTCTTGATTCGCTTGACGCTGCTG”, the binding signal in test [1] came to 7.46 z-score; in test [2] it was 7.94 z-score; in test [3] it was 9.07 z-score; in test [4], 3.49 z-score; in test [5], 5.32 z-score; in test [6], 6.2 z-score. In test [7], the binding signal worked out at 6.29 z-score.

Turning to “CCGATTAACATCAGGGGGGTGGATGATGTTAATCGGGTCTTGATTCGCTTGACGCTGCTG”, the binding signal in test [1] amounted to 4.23 z-score; in test [2] it was 3.15 z-score; in test [3], 4.75 z-score; in test [4] it was 3.78 z-score; in test [5], 3.78 z-score; in test [6], 4.03 z-score. Further, the binding signal in test [7] stood at 4.19 z-score.

For the sequence “CCGATTAACATCAACTACCCCCCTGATGTTAATCGGGTCTTGATTCGCTTGACGCTGCTG”, the binding signal was 4.79 z-score in test [1]; 2.46 z-score in test [2]; 3.11 z-score in test [3]; 4.43 z-score in test [4]; 3.4 z-score in test [5]; 3.98 z-score in test [6]. Besides, the binding signal in test [7] came to 3.1 z-score.

Turning to “CCGATTAACATCACGGGGGTTCCTGATGTTAATCGGGTCTTGATTCGCTTGACGCTGCTG”, the binding signal was found to be 9.11 z-score in test [1]; 5.77 z-score in test [2]; 4.99 z-score in test [3]; 2.92 z-score in test [4]; 9.73 z-score in test [5]; 6.72 z-score in test [6]. The sequence also registered a binding signal in test [7] of 5.25 z-score.

In the case of “CCGATTAACATCAAAGAATCCCCTGATGTTAATCGGGTCTTGATTCGCTTGACGCTGCTG”, the binding signal stood at 8.71 z-score in test [1]; 9.68 z-score in test [2]; 11.8 z-score in test [3]; 4.06 z-score in test [4]; 9.1 z-score in test [5]; 6.89 z-score in test [6]. In test [7], this sequence showed a binding signal of 7.06 z-score.

For the sequence “CCGATTAACATCAGGATAACCCCTGATGTTAATCGGGTCTTGATTCGCTTGACGCTGCTG”, the binding signal was found to be 4.52 z-score in test [1]; 3.22 z-score in test [2]; 1.82 z-score in test [3]; 1.72 z-score in test [4]; 2.74 z-score in test [5]; 5.12 z-score in test [6]. In test [7], this sequence showed a binding signal of 3.08 z-score.

Take “CCGATTAACATCAGGGGGATACATGATGTTAATCGGGTCTTGATTCGCTTGACGCTGCTG”: the binding signal came to 5.54 z-score in test [1]; 4.96 z-score in test [2]; 5.54 z-score in test [3]; 6.27 z-score in test [4]; 3.6 z-score in test [5]; 4.35 z-score in test [6]. In test [7], the binding signal amounted to 5.05 z-score.

Take “CCGATTAACATCAGGGGGGTATATGATGTTAATCGGGTCTTGATTCGCTTGACGCTGCTG”: the binding signal was determined as 5.34 z-score in test [1]; 2.99 z-score in test [2]; 4.19 z-score in test [3]; 5.73 z-score in test [4]; 3.95 z-score in test [5]; 4.1 z-score in test [6]. Further, the binding signal in test [7] turned out to be 3.59 z-score.

Turning to “CCGATTAACATCAGGGGATGAATTGATGTTAATCGGGTCTTGATTCGCTTGACGCTGCTG”, the binding signal in test [1] was 3.07 z-score; in test [2] it was 4.37 z-score; in test [3], 5.12 z-score; in test [4], 4.99 z-score; in test [5] it was 2.75 z-score; in test [6], 3.44 z-score. This sequence gave a binding signal in test [7] of 3.88 z-score.

Regarding “CCGATTAACATCACAATATCCCCTGATGTTAATCGGGTCTTGATTCGCTTGACGCTGCTG”, the binding signal was determined as 7.16 z-score in test [1]; 6.58 z-score in test [2]; 7.91 z-score in test [3]; 4.15 z-score in test [4]; 5.03 z-score in test [5]; 4.96 z-score in test [6]. Besides, the binding signal in test [7] worked out at 4.67 z-score.

“CCGATTAACATCAGGATTCTCCCTGATGTTAATCGGGTCTTGATTCGCTTGACGCTGCTG”: the binding signal was 3.03 z-score in test [1]; 4.71 z-score in test [2]; 3.05 z-score in test [3]; 1.79 z-score in test [4]; 1.49 z-score in test [5]; 6.5 z-score in test [6]. Also, the binding signal in test [7] amounted to 3.33 z-score.
